Screening results from PubChem BioAssay.
Shown are actives, neighbours in structure and some others; about 14% of the full set was active somewhere.
Pf growth 48h = P. falciparum growth inhibition at 48 hours (one generation); AID 504832; P. falciparum luciferase growth in erythrocytes, 48 h; Potency, µM (titrated, usually from 28.7 µM), without a hit: at the top dose activity change, negative = inhibition, usual class: inhibitors; 5.9% of 310,000 active; also: potency is read from the fitted curve at half-maximal effect
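Growth was read as firefly luciferase luminescence after a 48 h, 37 C, 5% CO2 exposure of compounds to reporter-bearing P. falciparum cultures (0.1% parasitemia, 2% hematocrit final) in Albumax-supplemented RPMI 1640.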
Giardia FBPA inh = Giardia lamblia aldolase inhibition | purified Giardia FBPA | Potency, µM (doses to about 59.6 µM), for the others: at the highest dose activity, negative = inhibition, most hits filed as inhibitors | 0.71% of 290,000 active | AID 2451; also: potency is read from the fitted curve at half-maximal effect; nearly all actives have a fitted effect of over 55% in size
Target sequence (A8B2U2 whole entry, looked up): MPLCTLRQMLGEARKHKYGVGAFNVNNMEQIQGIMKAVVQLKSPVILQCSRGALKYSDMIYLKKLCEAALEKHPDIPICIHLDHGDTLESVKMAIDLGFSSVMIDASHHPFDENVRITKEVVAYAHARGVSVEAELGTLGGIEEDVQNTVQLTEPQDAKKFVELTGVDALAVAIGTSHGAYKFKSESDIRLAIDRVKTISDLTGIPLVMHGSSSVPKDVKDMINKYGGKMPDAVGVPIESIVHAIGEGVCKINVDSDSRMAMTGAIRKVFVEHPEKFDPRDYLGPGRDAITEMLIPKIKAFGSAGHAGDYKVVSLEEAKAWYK
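40 nM FBPA preincubated 10 min at RT with compound (up to 57.5 uM final), then substrate plus GAPDH/TPI/NAD/arsenate coupling and diaphorase/resazurin added. Fluorescence read after 20 min at RT, 525/598 nm.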
Pf growth 96h = P. falciparum growth inhibition at 96 hours; P. falciparum luciferase reporter growth, 96 h; Potency, µM (series often up to 28.7 µM), for the others: top-dose activity change, negative = inhibition, most hits filed as inhibitors; 6.9% of 320,000 active; AID 504834; also: potency is read from the fitted curve at half-maximal effect
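P. falciparum expressing integrated firefly luciferase, in erythrocytes at 2% hematocrit, 0.05% parasitemia, incubated with compounds 96 h at 37 C, 5% CO2. Growth inhibition read as loss of luminescence; two-generation exposure targets delayed-death apicoplast inhibitors.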
Sm TGR inh = inhibitors of Schistosoma mansoni thioredoxin glutathione reductase; 3% of 360,000 active; purified TGR, DTNB reduction, TNB absorbance 405 nm; AID 485364; Potency, µM (top dose mostly 114 µM), for inactives: at the top dose activity change, negative = inhibition, actives largely listed as inhibitors; also: potency is read from the fitted curve at half-maximal effect; nearly all actives have a fitted effect of over 60% in size
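First, TGR (20 nM dispensed) and NADPH were mixed with compound. Second, a 15 min room-temperature incubation followed. Third, further NADPH and then DTNB were added to start the reaction. Finally, TNB absorbance was monitored kinetically.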
HCMV inh = inhibitors of human cytomegalovirus | HFF cells, HCMV-luciferase reporter, 72 h; active compounds read low | activity change, negative = inhibition, % at 57.5 µM | 4.5% of 410,000 active | AID 1259415; in the data active = activity change below about -60%; inconclusive = no clear call, values can overlap the other calls; inactive = above about -39%
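Two compound doses tested in HFFs infected with HCMV-luciferase, MOI 1 PFU/cell, 72 h at 37C. Lysate luminescence read with OneGlo; data normalized against buffer-only and 10uM Salinomycin inhibitor controls.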
The depositor's hits bear a star; ? = inconclusive; / = not tested or not shown; [ ] = remark or other dose. Unless noted, calls follow the shape of the dose curve; as a rule, active = well fitted curve in the direction sought with a large enough effect; inconclusive = small, poorly fitted or top-dose-only effect, or another doubt; inactive = no such curve, though single readings can be large; an effect the other way counts as inactive or inconclusive. % is scaled to controls: 0 for no effect and ±100 for the full control effect.

SMILES	Pf growth 48h	Giardia FBPA inh	Pf growth 96h	Sm TGR inh	HCMV inh
O=C(CSc1nnc(COc2ccc(F)cc2)o1)N1CCCCC1	25%	0%	-25%	4%	10
COc1ccc(NC(=O)CSCC(=O)Nc2ccccc2C(=O)N2CCCCC2)cc1	?	/	?	-2%	-29
COCCCn1c(=NC(=O)c2ccccc2)c(C#N)cc2c(=O)n3cccc(C)c3nc21	2.9µM*	-7%	?	-30%	18
Cn1c(NCCN2CCCC2)nc2cc(-c3ccsc3)sc2c1=O	/	/	/	/	29
C=CCn1c(N/N=C/c2ccc(O)cc2)nc2ccccc2c1=O	47%	-12%	4%	3%	-65*
COC(=O)C1=C(c2ccc(F)cc2OCc2ccccc2)C[C@@H]2CC[C@H]1N2C(=O)NCCCc1ccccc1	12µM*	/	5.2µM*	6%	-26
Cc1ccc(S(=O)(=O)Cn2nnnc2C(CC(C)C)N2CCN(C(=O)c3ccco3)CC2)cc1 (stereo not given)	12µM*	5%	1.7µM*	-8%	47
Cc1cc(Cl)c2oc(C(=O)N3CCCCC3CCN3CCCC3=O)c(C)c2c1 (stereo not given)	10%	/	?	-4%	5
O=C(NCCCNc1ccc([N+](=O)[O-])cc1)C(F)(F)F	-30%	0%	217%	6%	32
CC1CCC(C(C)C)C(OC(=O)Cn2c(-c3ccccc3)[n+](C)c3ccccc32)C1 (stereo not given)	0.47µM*	-3%	245%	0%	-100*
CCOC(=O)c1sc(NC(=O)CN(CC(C)C)CC(C)C)c(C(=O)OCC)c1C	2.3µM*	-5%	/	-1%	-95*
CCN1CCN(C(c2ccc(OC)cc2)c2c(O)cc(C)n(CCOC)c2=O)CC1 (stereo not given)	/	/	/	10µM*	-12
CC1(C(=O)NS(=O)(=O)c2ccccc2)CCN1C(=O)CCc1ccc(Cl)cc1Cl (stereo not given)	/	/	/	/	-3
O=C1CCCN1CC(O)CS(=O)(=O)Cc1ccc(Cl)c(Cl)c1 (stereo not given)	4%	8%	0%	1%	28
Cc1cccc(C)c1OC(=O)Cc1ccccc1[N+](=O)[O-]	6%	10%	9%	37%	-64*
CC1=CC(C)C(C[N+]2(C)CCCCC2)C(C)C1 (stereo not given)	?	1%	19%	?	36
COCCNC(=O)C1CCCN(C(=O)c2cc(C)n(C(C)(C)C)n2)CC1 (stereo not given)	/	/	/	/	-25
CC(C)(C)c1ccccc1NC(=O)CN1C(=O)NC(Cc2ccccc2)C1=O (stereo not given)	1%	/	?	50µM*	4
CSc1ccc(CCNC(=O)c2cc3cc(S(=O)(=O)N4CCCCC4)ccc3n2C)cc1	/	/	/	-1%	-67*
CCOC(=O)CSc1nc2ccccc2c(=O)n1NC(=O)c1ccccc1	347%	12%	7.4µM*	?	110
CCC(c1nc2ccccc2[nH]1)n1c(=O)c(-c2ccco2)nc2ccccc21 (stereo not given)	/	/	/	/	3
O=S(=O)(c1ccccc1)c1cnn(-c2ccccc2)c1-c1ccc(Cl)cc1	12µM*	-1%	2.9µM*	13%	?
CC(=O)c1ccc(S(=O)(=O)Nc2ccc(-c3cn4c(n3)SCC4)cc2)cc1	22%	9%	25%	-19%	-30
CCOc1ccc(NC(=O)CC2C(=O)N(c3ccc(C)cc3)C(=O)N2C2CCCCC2)cc1 (stereo not given)	/	/	/	-1%	51
CCc1nc2ccc(C(=O)N3CCN(C(=O)c4ccco4)CC3)cn2c1N(CCC(C)C)CCN(C)C	/	/	/	/	-5
SMILES	Pf growth 48h	Giardia FBPA inh	Pf growth 96h	Sm TGR inh	HCMV inh
Oc1c(Br)cc(-c2ccccc2)cc1Br	/	/	/	/	-25
O=C1C=C2C=C[C@@H]3CC2(O1)[C@H]1CCCCN31	?	/	?	?	-94*
Cc1ccc2nc(SCC(=O)N3CCC(Cc4ccccc4)CC3)nc(=O)n2c1	?	/	?	6%	?
C=CCN(C(=O)CSc1nc2c(sc3ccccc32)c(=O)n1CCN(CC)CC)c1ccccc1	?	-5%	0%	1%	-67*
OCC1(CCc2ccccc2)CCN(C/C=C/c2ccccc2)CC1	?	10%	265%	-3%	28
Cn1cccc1CC(=O)N/N=C/C=C/c1ccco1	65%	?	-16%	11µM*	25
COc1ccc(Cl)cc1NC(=O)CN(C)C(=O)CCC(=O)c1cc(C)sc1C	20%	/	?	-1%	-6
